Results filed as inconclusive are left out. The source made the active and inactive calls. Calls follow the shape of the dose curve; as a rule, active = well fitted curve in the direction sought with a large enough effect; inconclusive = small, poorly fitted or top-dose-only effect, or another doubt; inactive = no such curve, though single readings can be large; an effect the other way counts as inactive or inconclusive.
How the values were obtained:
[1] = molecular target: Aldehyde dehydrogenase, mitochondrial (Homo sapiens) (UniProt P05091); assay: qHTS for Inhibitors of the Aldehyde Dehydrogenase Family (ALDH2) Primary screen (AID 2061308);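 also: plate controls were vehicle for no effect and reference inhibitor for full effect; nearly all actives have a fitted effect of over 55% in size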
[2] = molecular target: Retinaldehyde dehydrogenase 3 (Homo sapiens) (UniProt P47895); assay: qHTS for Inhibitors of the Aldehyde Dehydrogenase Family (ALDH1A3) Primary screen (AID 2061315);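 also: plate controls were DMSO vehicle for no effect and reference inhibitor for full effect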
[3] = molecular target: Aldehyde dehydrogenase 1A1 (Homo sapiens) (UniProt P00352); assay: qHTS for Inhibitors of the Aldehyde Dehydrogenase Family (ALDH1A1) Confirmatory screens (AID 2061316); also: potency is read from the fitted curve at half-maximal effect; nearly all actives have a fitted effect of over 65% in size
[4] = BET inhibitor-based combinations targeting novel dependencies in MECOM-rearranged (r) AML: SET-2 cell line (AID 2202231); conditions: SET-2 AML cells viability, CellTiter-Glo luminescence, 48 h; viability: stronger effect = lower value, concentration not given here; also: nearly all actives have a fitted effect of over 35% in size; also: potency is read from the fitted curve at half-maximal effect;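 as to viability: plate controls were DMSO treated cells for no effect and wells without cells for full effect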
Method in brief: (§1)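 Here, 11-point titrations of each agent were applied to 500 seeded cells and incubated 48 hr; CellTiter-Glo signal, scaled against DMSO and empty wells, was integrated as AUC, then Z-scored within the individual line.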

[5] = BET inhibitor-based combinations targeting novel dependencies in MECOM-rearranged (r) AML: OCI-AML3 cell line (AID 2202232); conditions: Potency: OCI-AML3 viability; also: nearly all actives have a fitted effect of over 35% in size; also: potency is read from the fitted curve at half-maximal effect
Method in brief: as §1

[6] = BET inhibitor-based combinations targeting novel dependencies in MECOM-rearranged (r) AML: MV-4-11 cell line (AID 2202233); also: nearly all actives have a fitted effect of over 45% in size; also: potency is read from the fitted curve at half-maximal effect
Method in brief: (§2)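 Normalized to DMSO and empty-well controls, the luminescence data from CellTiter-Glo after 48 hr drug exposure were fitted across 11 concentrations. Reported metrics are area under the dose-response curve and its Z-transformed form.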

[7] = BET inhibitor-based combinations targeting novel dependencies in MECOM-rearranged (r) AML: HNT-34 cell line (AID 2202234); also: nearly all actives have a fitted effect of over 35% in size; also: potency is read from the fitted curve at half-maximal effect
Method in brief: as §2

[8] = BET inhibitor-based combinations targeting novel dependencies in MECOM-rearranged (r) AML: AML-191 cell line (AID 2202236; also: nearly all actives have a fitted effect of over 35% in size; also: potency is read from the fitted curve at half-maximal effect)
Method in brief: as §1

[9] = BET inhibitor-based combinations targeting novel dependencies in MECOM-rearranged (r) AML: AML-194 cell line (AID 2202237; also: nearly all actives have a fitted effect of over 40% in size; also: potency is read from the fitted curve at half-maximal effect)
Method in brief: as §1

[10] = BET inhibitor-based combinations targeting novel dependencies in MECOM-rearranged (r) AML: UCSD-AML1 cell line (AID 2202235); also: nearly all actives have a fitted effect of over 40% in size; also: potency is read from the fitted curve at half-maximal effect
Method in brief: as §2

c1nc(NC[C@@H]2CCCO2)c2cc(-c3ccc4c(c3)OCO4)ccc2n1
active: Potency [3] 20.1 µM
inactive: Potency [1] | Potency [2]

CNS(=O)(=O)c1ccc2c(c1)/C(=C/c1[nH]c3c(c1CCCN1CCN(C)CC1)CCCC3)C(=O)N2
active: Potency [4] 18.6 µM | Potency [5] 18.6 µM | Potency [6] 1.18 µM | Potency [7] 20.9 µM | Potency [8] 14.8 µM | Potency [9] 13.2 µM
inactive: Potency [1] | Potency [2]

CCN1CCN(Cc2ccc(NC(=O)c3ccc(C)c(/C=C/c4cnc5[nH]ccc5c4OC)c3)cc2C(F)(F)F)CC1
inactive: Potency [1] | Potency [2]
active: Potency [4] 5.9 µM | Potency [5] 5.25 µM | Potency [6] 0.186 µM | Potency [7] 0.209 µM | Potency [10] 2.95 µM | Potency [8] 2.95 µM | Potency [9] 2.95 µM

C[C@H]1[C@H](C)CC[C@]2(C(=O)O)CC[C@]3(C)C(=CC[C@@H]4[C@@]5(C)C[C@@H](O)[C@H](O)[C@@](C)(CO)[C@@H]5CC[C@]43C)[C@H]12
inactive: Potency [1] | Potency [2] | Potency [5] | Potency [6] | Potency [7] | Potency [8] | Potency [9]

C#Cc1cccc(Nc2ncnc3cc(OCCOC)c(OCCOC)cc23)c1
active: Potency [6] 5.9 µM | Potency [7] 5.25 µM
inactive: Potency [1] | Potency [2]

Cc1cc(-c2nc3cc(F)ccc3s2)ccc1NC(=O)[C@@H](N)CCCCN
inactive: Potency [1] | Potency [2]
active: Potency [4] 13.2 µM | Potency [6] 13.2 µM | Potency [7] 8.33 µM | Potency [10] 14.8 µM | Potency [8] 16.6 µM | Potency [9] 16.6 µM

CN1CCN(c2cccc(Nc3nc4c(-c5ccc(S(C)(=O)=O)cc5)cccn4n3)c2)CC1
active: Potency [4] 4.17 µM | Potency [6] 0.662 µM | Potency [7] 2.35 µM | Potency [10] 1.66 µM | Potency [8] 5.9 µM | Potency [9] 13.2 µM
inactive: Potency [1] | Potency [2]

CCn1cc(-c2ccnc3[nH]c(-c4cccc(CN(C)C)c4)cc23)c(-c2ccc(NC(=O)N(C)C)cc2)n1
inactive: Potency [1] | Potency [2]
active: Potency [5] 8.33 µM | Potency [6] 0.186 µM | Potency [10] 4.17 µM | Potency [8] 5.25 µM | Potency [9] 5.9 µM

Cn1c(NC[C@@H](N)Cc2ccccc2)nc(-c2ccncc2)c(-c2ccc3ccccc3c2)c1=O
inactive: Potency [1] | Potency [2]
active: Potency [5] 20.9 µM | Potency [6] 20.9 µM | Potency [7] 26.3 µM

C[C@@H]1COC(Nc2ccc3ncnc(Nc4ccc(OCc5nccs5)c(Cl)c4)c3c2)=N1
inactive: Potency [1] | Potency [2]
active: Potency [6] 18.6 µM | Potency [7] 20.9 µM | Potency [10] 26.3 µM

O=C(O)C1=CO[C@@H](O[C@@H]2O[C@H](CO)[C@@H](O)[C@H](O)[C@H]2O)[C@@H]2C(CO)=CC[C@H]12
inactive: Potency [1] | Potency [2] | viability [4] 118% | Potency [7] | Potency [10] | Potency [8] | Potency [9]

COc1cc(-c2cc(-c3ccc(N4CCNCC4)cc3)cnc2C)cc(OC)c1OC
active: Potency [6] 10.5 µM
inactive: Potency [1] | Potency [2] | viability [4] 104%

Clc1cccc(-c2ccc(-c3nnc(CCCc4ccc5cccnc5n4)o3)cc2)c1
inactive: Potency [1] | Potency [2] | Potency [5] | Potency [6] | Potency [7] | Potency [10] | Potency [8] | Potency [9]

CCn1c(=O)c(-c2ccc(-c3cncs3)cc2Cl)cc2cnc(Nc3ccc(N4CCN(C)CC4)cc3)nc21
inactive: Potency [1] | Potency [2] | viability [4] 104%
active: Potency [6] 1.86 µM

CN(C)Cc1ccc(-c2nc3cccc4c3n2CCNC4=O)cc1
inactive: Potency [1] | Potency [2] | Potency [5]
active: Potency [7] 18.6 µM | Potency [9] 23.5 µM

C[C@@H]1CCNC(=O)c2cc3ccc(C(=O)Nc4nc5ccccc5n4CCCN(C)C)cc3n21
inactive: Potency [1] | Potency [2]
active: Potency [5] 6.61 µM | Potency [6] 0.59 µM | Potency [7] 16.6 µM

C=CC(=O)N1CCC[C@@H](n2nc(-c3ccc(Oc4ccccc4)cc3)c3c(N)ncnc32)C1
inactive: Potency [1] | Potency [2] | Potency [5]
active: Potency [7] 5.9 µM

O=C(O)c1ccc(CN2CCC(CN[C@@H]3C[C@H]3c3ccccc3)CC2)cc1
inactive: Potency [1] | Potency [2] | Potency [7] | Potency [8] | Potency [9]
active: Potency [4] 0.186 µM | Potency [10] 0.209 µM

CNCc1ccc(-c2cc(-c3nc(-c4ccc(S(=O)(=O)C(C)C)cc4)cnc3N)on2)cc1
active: Potency [10] 0.742 µM
inactive: Potency [1] | Potency [2] | Potency [5]

COc1cc2c(cc1OC(C)C)[C@H](c1ccc(Cl)cc1)N(c1ccc(N(C)CC3CCC(N4CCN(C)C(=O)C4)CC3)cc1)C(=O)C2 (stereo not given in full)
inactive: Potency [1] | Potency [2]
active: Potency [5] 11.8 µM | Potency [6] 2.35 µM | Potency [7] 3.72 µM | Potency [10] 4.68 µM | Potency [8] 5.9 µM

CC(C)c1c(-c2ccccc2)nc2c(C#N)c[nH]n2c1=O
inactive: Potency [1] | Potency [2] | Potency [5] | Potency [7] | Potency [10] | Potency [9]
